In assay [1] the test system is TRPC4 beta (transient receptor potential cation channel C4), mouse. The assay is described as follows: activators of mouse TRPC4 channel, confirmation, cell-based, Fluo4 calcium, HEK293 TRPC4beta/mu-opioid, duplicates, 10 µM (AID 2426).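 For activation: percent rise of integrated ratio over buffer wells lacking compound which define 0%.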 The following applies: Fluo4 calcium fluorescence, at 10 µM; active compounds read high.
In assay [2] the test system is transient receptor potential cation channel C4 beta (TRPC4), mouse. The assay is described as follows: activators of mouse TRPC4 channel, confirmation, cell-based, second round, Fluo4, HEK293 TRPC4beta/mu-opioid, 1 µM (AID 2461;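 active = primary screen active and over 50% activation in each of two duplicate runs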). The following applies: Fluo4 calcium fluorescence, at 1 µM; active compounds read high.
Assay [3] concerns TRPC4 (transient receptor potential cation channel C4 beta), mouse. The assay can be described thus: positive allosteric modulators of mouse TRPC4, confirmation, cell-based, second round, Fluo-4, HEK293 TRPC4beta/mu-opioid, 1 µM (AID 2554;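 active = primary screen hit whose fluorescence ratio, in both repeats, exceeds the weak agonist control mean by 3 SD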). As to conditions: DAMGO EC20, Fluo-4 calcium flux, at 1 µM; active compounds read high. On the technique in general: A change in cytosolic calcium serves as a functional read-out for many receptors and channels.

The subject of assay [4] is TRPC4 beta (transient receptor potential cation channel C4), mouse. The assay can be described thus: positive allosteric modulators of mouse TRPC4, confirmation, cell-based, Fluo-4, HEK293 TRPC4beta/mu-opioid (AID 2555;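 active = primary screen hit whose calcium fluorescence ratio, in both repeats, exceeds the weak agonist control mean by 3 SD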). The following applies: DAMGO EC20, Fluo-4 calcium flux, at 10 µM; active compounds read high.
Assay [5] has as its target Short transient receptor potential channel 4 (Mus musculus) (UniProt Q9QUQ5). The assay can be described thus: inhibitors of mouse TRPC4 channel, confirmation, cell-based, Fluo4, HEK293 TRPC4beta/mu-opioid (AID 2636;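 active = calcium signal cut by more than 3 SD below the full-agonist control yet still positive, in both repeats and the earlier primary screen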). As to conditions: DAMGO, Fluo4 calcium flux, at 10 µM; active compounds read high.
For assay [6] the target is unchanged. The assay is described as follows: inhibitors of mouse TRPC4 channel, confirmation, cell-based, second round, Fluo4, HEK293 TRPC4beta/mu-opioid, 1 µM (AID 2637;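 active = calcium signal ratio cut to more than 3 SD under the fully stimulated control mean yet still positive, in both repeats and the primary screen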). The following applies: Fluo4 calcium flux, DAMGO, at 1 µM; active compounds read high.
The target is the same in assay [7]. The assay can be described thus: mouse TRPC4 channel activators, dose response, cell-based, HEK293 TRPC4/mu-opioid, Fluo-4 calcium (AID 434937;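 active = primary screen activator hit with a dose response curve and TRPC4 channel activation at any tested dose; inactive = no activation, no dose response, or not a primary hit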).
Assay [8] shares this target. The assay can be described thus: TRPC4 positive allosteric modulators, dose response, cell-based, HEK293 TRPC4/mu-opioid, Fluo-4 calcium, EC20 DAMGO (AID 434941;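 active = earlier screen potentiator hit that boosts the TRPC4 ion channel at some dose, with a dose response; inactive = no potentiation, no dose response, or not a prior hit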;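 note: calcium entry triggered by an EC20 dose of DAMGO at the co-expressed mu-opioid receptor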).
For assay [9] the target is unchanged. The assay can be described thus: mouse TRPC4 channel inhibitors, dose response, cell-based, HEK293 TRPC4/mu-opioid, Fluo-4 calcium (AID 434942;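 active = primary screen inhibitor hit that blocks the TRPC4 channel at some tested dose, yielding a dose curve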).
Assay [10] addresses Short transient receptor potential channel 6 (Mus musculus) (UniProt Q61143). The assay can be described thus: inhibition of mouse TRPC6 channel, confirmation, selectivity assay for TRPC4 inhibitor project, cell-based, HEK293, membrane potential dye, duplicate (AID 434948;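 active = active in primary screen and both duplicates, each dropping signal beyond three positive-control SD with fluorescence still positive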). As to conditions: HEK293 TRPC6, membrane potential dye fluorescence, at 10 µM, stimulated with maximal-effect acetylcholine; active compounds read high.

Assay [11] has the same target. The assay is described as follows: activation of mouse TRPC6 channel, confirmation, selectivity assay for TRPC4 activator project, cell-based, HEK293, membrane potential dye, duplicate (AID 434950;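 active = membrane potential signal rise above negative control mean plus 3 SD in both duplicates, also active in the earlier TRPC4 screen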). The following applies: HEK293 TRPC6, membrane potential fluorescence, at 10 µM; active compounds read high.
For assay [12] the target is unchanged. The assay can be described thus: TRPC6 potentiation by TRPC4 potentiator hits, confirmation, selectivity assay for TRPC4 potentiator project, HEK293 cells, membrane potential dye, duplicate (AID 434952;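 active = compound raising the membrane signal above positive-control mean plus 3 SD in both repeats, and a primary screen hit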). The following applies: HEK293 TRPC6, membrane potential dye fluorescence, at 10 µM, maximal acetylcholine added after compound; active compounds read high.
In assay [13] the target is Short transient receptor potential channel 4 (Mus musculus) (UniProt Q9QUQ5). The assay can be described thus: calcium flux activators in TRPC4/5HT1a cells, counter-screen for TRPC4 activator project, cell-based, second counter screen, HEK293 TRPC4/5HT1a, Fluo-4 (AID 434977;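 active = calcium signal rise above buffer-control mean plus 5 SD in both duplicates, and also a hit in the primary screen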). As to conditions: Fluo-4 calcium flux, at 10 µM; active compounds read high.
Short transient receptor potential channel 4 (Mus musculus), sequence (Q9QUQ5 whole entry, looked up): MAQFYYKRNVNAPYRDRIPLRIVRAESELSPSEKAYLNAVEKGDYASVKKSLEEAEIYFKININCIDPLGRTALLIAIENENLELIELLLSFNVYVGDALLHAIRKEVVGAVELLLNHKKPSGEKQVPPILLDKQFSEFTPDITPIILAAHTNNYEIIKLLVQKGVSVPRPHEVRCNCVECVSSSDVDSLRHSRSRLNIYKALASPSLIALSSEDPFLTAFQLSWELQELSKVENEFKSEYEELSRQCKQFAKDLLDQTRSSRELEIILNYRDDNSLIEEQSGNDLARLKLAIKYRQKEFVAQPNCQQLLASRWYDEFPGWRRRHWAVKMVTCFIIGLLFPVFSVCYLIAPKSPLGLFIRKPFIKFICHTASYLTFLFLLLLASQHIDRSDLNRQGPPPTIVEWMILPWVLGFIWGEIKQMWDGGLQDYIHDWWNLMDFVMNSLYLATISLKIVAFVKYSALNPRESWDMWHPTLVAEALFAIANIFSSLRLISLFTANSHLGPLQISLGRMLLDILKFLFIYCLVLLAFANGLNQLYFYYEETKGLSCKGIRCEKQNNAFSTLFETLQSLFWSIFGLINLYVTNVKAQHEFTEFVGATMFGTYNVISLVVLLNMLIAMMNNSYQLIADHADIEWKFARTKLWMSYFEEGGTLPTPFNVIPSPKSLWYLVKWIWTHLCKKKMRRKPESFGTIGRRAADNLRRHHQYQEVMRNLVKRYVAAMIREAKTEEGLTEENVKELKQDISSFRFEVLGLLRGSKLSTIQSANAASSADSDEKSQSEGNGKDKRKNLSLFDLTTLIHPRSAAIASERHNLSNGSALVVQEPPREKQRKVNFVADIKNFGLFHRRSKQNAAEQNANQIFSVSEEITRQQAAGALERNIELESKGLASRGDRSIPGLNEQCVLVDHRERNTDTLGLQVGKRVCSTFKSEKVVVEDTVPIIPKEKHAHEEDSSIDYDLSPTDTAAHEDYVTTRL
A short description of assay [14]: calcium flux inhibitors in TRPC4/5HT1a cells, confirmation, counter-screen for TRPC4 inhibitor project, cell-based, second counter screen, HEK293 TRPC4/5HT1a, Fluo-4 (AID 434978;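 active = primary screen active whose calcium signal fell more than 3 SD beyond the full-serotonin control mean in both duplicate plates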;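 for outcome: serotonin given first at submaximal then at maximal dose after compound preincubation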). As to conditions: Fluo-4 calcium flux, at 10 µM, serotonin added to trigger calcium flux; active compounds read high.
In assay [15] the test system is TRPC4 (mouse), co-expressed with 5HT1a in HEK293. The assay can be described thus: calcium flux potentiators in TRPC4/5HT1a cells, confirmation, counter-screen for TRPC4 potentiator project, cell-based, second counter screen, HEK293 TRPC4/5HT1a, Fluo-4 (AID 434979;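 active = signal rise over 3 SD above mean of control wells given weak agonist, in both repeats and first screen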). The following applies: Fluo-4 calcium flux, at 10 µM, serotonin added at its EC20 dose; active compounds read high.

Assay [16] can be described thus: calcium flux activation in mu-opioid HEK293 cells, confirmation, counter-screen for TRPC4 activator project, cell-based, HEK293 mu-opioid receptor line (AID 449723;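 active = hit in primary screen, with calcium signal over 5 SD above buffer well mean in both duplicates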;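 note: counter screen cells carry the mu-opioid receptor alone and lack TRPC4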). The following applies: Fluo-4 calcium fluorescence, at 10 µM; active compounds read high.
Assay [17] in a line: calcium flux enhancement in mu-opioid HEK293 cells, confirmation, counter-screen for TRPC4 allosteric potentiator project, cell-based, HEK293 mu-opioid receptor line (AID 449724;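 active = calcium signal rise more than 3 SD above the low-dose agonist control mean, in both duplicate plates and the primary screen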;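 note: HEK293 cells carrying mu-opioid receptor only with no TRPC4 channel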). As to conditions: Fluo-4 calcium flux, at 10 µM, compound added before EC20 DAMGO stimulus; active compounds read high.

What is called inhibition is the change of the read-out against control, counted positive when it falls.

For part of these data: Potency and affinity values are given separately. Calls of active or inactive are those of the source.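 Rule for the calls, unless noted: active = fluorescence ratio normalized to control raised more than 50% in primary screen plus both repeat runs; inactive = the rest.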

Short transient receptor potential channel 6 (Mus musculus), sequence (Q61143 whole entry, looked up): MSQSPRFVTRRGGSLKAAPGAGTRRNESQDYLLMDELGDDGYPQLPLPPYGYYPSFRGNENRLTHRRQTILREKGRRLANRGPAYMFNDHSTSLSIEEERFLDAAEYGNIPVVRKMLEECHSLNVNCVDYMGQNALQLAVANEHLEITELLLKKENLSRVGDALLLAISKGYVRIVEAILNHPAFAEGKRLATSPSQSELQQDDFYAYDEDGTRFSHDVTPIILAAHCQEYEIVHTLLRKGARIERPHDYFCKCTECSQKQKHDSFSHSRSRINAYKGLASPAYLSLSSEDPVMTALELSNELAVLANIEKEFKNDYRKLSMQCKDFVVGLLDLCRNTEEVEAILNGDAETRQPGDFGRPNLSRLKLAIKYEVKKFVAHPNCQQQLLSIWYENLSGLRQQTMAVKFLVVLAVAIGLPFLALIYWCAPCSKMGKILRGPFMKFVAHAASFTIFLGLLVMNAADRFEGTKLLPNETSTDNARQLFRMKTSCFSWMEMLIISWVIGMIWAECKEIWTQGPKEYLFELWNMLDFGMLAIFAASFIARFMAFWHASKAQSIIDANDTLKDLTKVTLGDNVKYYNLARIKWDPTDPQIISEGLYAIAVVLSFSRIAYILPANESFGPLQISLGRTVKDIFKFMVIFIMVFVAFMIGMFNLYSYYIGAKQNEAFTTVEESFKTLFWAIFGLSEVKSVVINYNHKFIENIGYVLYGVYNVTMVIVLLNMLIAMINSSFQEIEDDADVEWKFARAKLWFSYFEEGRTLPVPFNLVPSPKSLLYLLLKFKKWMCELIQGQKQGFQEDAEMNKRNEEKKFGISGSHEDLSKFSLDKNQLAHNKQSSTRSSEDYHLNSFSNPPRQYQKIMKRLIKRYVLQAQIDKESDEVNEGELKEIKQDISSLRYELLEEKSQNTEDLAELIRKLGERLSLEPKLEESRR

On to `N=c1c2c3c(sc2ncn1Cc1ccccc1)CCCC3`, for which the outcome in assay [1], in assay [2], in assay [3], in assay [4], in assay [5] and in assay [6] was inactive. Besides, the result in assay [7], in assay [8], in assay [9], in assay [10], in assay [11] and in assay [12] was inactive. For the same molecule, the result in [13], in [14], in assay [15], in assay [16] and in assay [17] was inactive.

`CCCC1C(=O)Nc2ccccc2N1C(=O)c1ccc(C(C)(C)C)cc1` (stereo not given): the outcome in assay [1], in assay [2], in assay [3], in [4], in [5] and in [6] was inactive. Further, the outcome in [7], in assay [8], in [9], in assay [10], in assay [11] and in [12] was inactive. In addition, the outcome in [13], in assay [14], in [16] and in assay [17] was inactive. In [15], the potentiation was 30.4% (active).

`O=C(OCC(=O)N1CCOCC1)c1cccc(S(=O)(=O)N2CCCc3ccccc32)c1`: the result in [1], in assay [2], in assay [3], in [4], in [5] and in assay [6] was inactive. Moreover, the outcome in [7], in assay [8], in assay [9], in assay [10], in assay [11] and in assay [12] was inactive. The outcome in assay [13], in assay [14], in assay [16] and in [17] was inactive. The potentiation in assay [15] is 10.2% (active).

In the case of `CCC(=O)c1ccc(N2CCN(C(=O)c3ccccc3Br)CC2)c(F)c1`, the outcome in assay [1], in assay [2], in [3], in assay [4], in assay [5] and in assay [6] was inactive. In addition, the result in assay [7], in assay [8], in [9], in [10], in assay [11] and in assay [12] was inactive. The result in [13], in [14], in assay [16] and in [17] was inactive. Further, the potentiation in [15] is 19.2% (active).

Regarding `CC(C)CN(C(=O)C1CC1)c1c(N)n(Cc2ccccc2)c(=O)[nH]c1=O`, the result in assay [1], in [2], in assay [3], in assay [4], in [5] and in [6] was inactive. The result in [7], in [8], in assay [9], in assay [10], in [11] and in assay [12] was inactive. Further, the outcome in [13], in assay [14], in assay [15], in [16] and in [17] was inactive.

Consider `CCCCN(C)CCNC(=O)c1ccc(Cn2c(=S)[nH]c3ccc(Br)cc3c2=O)cc1`, for which the outcome in assay [1], in [2], in assay [3], in assay [5], in assay [6] and in assay [7] was inactive. The result in [8], in assay [9], in assay [10], in assay [11], in assay [12] and in assay [13] was inactive. Also, the result in [14], in [16] and in assay [17] was inactive. Also, the potentiation in assay [4] is 16% (active); in assay [15], 33.5% (active).

Take `Cc1ccc(CN(C(=O)c2cc(=O)c3cc(Cl)c(C)cc3o2)C2CCS(=O)(=O)C2)cc1` (stereo not given): the outcome in [1], in assay [2], in assay [3], in assay [4], in assay [5] and in assay [6] was inactive. Further, the result in [7], in assay [8], in [9], in assay [10], in [11] and in assay [12] was inactive. In addition, the result in assay [13], in assay [14], in assay [16] and in assay [17] was inactive. Besides, in assay [15], the potentiation is 64% (active).

As to `O=c1c2ccccc2nc(SCc2nc3ccccc3s2)n1CCCO`, the outcome in assay [1], in [2], in [3], in [4], in [5] and in assay [6] was inactive. Moreover, the outcome in assay [7], in assay [8], in [9], in assay [10], in assay [11] and in assay [12] was inactive. Also, the result in assay [13], in assay [14], in [15], in [16] and in [17] was inactive.

On to `Cc1ccc(NS(=O)(=O)c2cc(N)ccc2Cl)c(C)c1`, for which the result in assay [1], in [2], in [3], in assay [4], in assay [5] and in assay [6] was inactive. Besides, the outcome in [7], in assay [8], in [9], in assay [10], in assay [11] and in assay [12] was inactive. Further, the result in assay [13], in assay [14], in [15], in [16] and in [17] was inactive.

`CCCCc1nc(N2CCOCC2)c(C#N)c2c1CCCC2`: the outcome in assay [1], in [2], in assay [3], in assay [4], in assay [5] and in [6] was inactive. The result in [7], in assay [8], in assay [9], in [10], in [11] and in assay [12] was inactive. The outcome in assay [13], in assay [15], in assay [16] and in [17] was inactive. Besides, the inhibition in assay [14] was 36.5% (active).

Consider `Clc1ccc2[nH]c3c(c2c1)CNCC3`, for which the result in assay [1], in [2], in assay [5], in assay [6], in assay [7] and in assay [8] was inactive. In addition, the outcome in [9], in assay [10], in assay [11], in assay [12], in [13] and in [14] was inactive. The outcome in assay [15], in assay [16] and in [17] was inactive. Besides, the values for the potentiation in [3] and in assay [4] were 10% (active) and 12% (active), respectively.

As for `Cn1c(=O)cc(OCCCC(=O)NCCCN2CCN(Cc3ccccc3)CC2)c2ccccc21`, the result in [1], in assay [2], in assay [5], in assay [6], in assay [7] and in assay [8] was inactive. For the same molecule, the result in [9], in [10], in assay [11], in assay [12], in assay [13] and in [14] was inactive. Also, the result in assay [16] and in assay [17] was inactive. Besides, the potentiation is 19% (active) in [3], 19% (active) in assay [4] and 21% (active) in assay [15].

For the molecule `CC(=O)OCC1O[C@@H](O[C@@H]2C[C@H]3C(C)(C)[C@H](OC(C)=O)CC[C@]3(C)[C@H]3CC[C@]45C[C@]4(CC[C@H]5[C@@H](C)C[C@@H](O)[C@H](O)C(C)(C)O)[C@@]32C)[C@H](O)[C@@H](O)[C@@H]1O` (stereo not given in full), the activation in assay [1] was 173% (active); in assay [16], 28.8% (active). The result in assay [2], in [3], in assay [4], in [5], in assay [6] and in assay [7] was inactive. Further, the result in assay [8], in assay [9], in [10], in assay [11], in [12] and in [13] was inactive. Also, the result in assay [14], in [15] and in assay [17] was inactive.

Take `COc1ccccc1N1CCN(c2ncc(C(=O)N3CCN(c4cccc(Cl)c4)CC3)c3ccccc23)CC1`: the outcome in assay [1], in assay [2], in assay [3], in assay [4], in assay [5] and in assay [6] was inactive. In addition, the result in assay [7], in assay [8], in assay [9], in assay [10], in [11] and in assay [12] was inactive. The result in [13], in assay [14], in [16] and in assay [17] was inactive. In [15], the potentiation was 13.4% (active).

With `O=C(NC1CCN(Cc2ccccc2)CC1)c1cccc(S(=O)(=O)Nc2cc(C(F)(F)F)ccc2Cl)c1`, the result in assay [1], in assay [2], in assay [4], in assay [5], in [6] and in [7] was inactive. For the same molecule, the outcome in [8], in assay [9], in assay [10], in assay [11], in assay [12] and in assay [13] was inactive. For the same molecule, the result in assay [14], in assay [16] and in assay [17] was inactive. Also, the potentiation was 13% (active) in [3] and 22.2% (active) in assay [15].

The record behind these values is PubChem BioAssay.
